Source: PubChem BioAssay AID1491 (National Center for Advancing Translational Sciences (NCATS), 2009)
Results filed as inconclusive are left out. The source made the active and inactive calls. The call rests on the fitted dose curve; in most records, active means well fitted inhibition curve with a large enough effect in the main read-out, with a control signal flat; inconclusive means small, poorly fitted or top-dose-only effect, or a change in a side signal; inactive means flat fitted curve, though single readings scatter.
Potency means the concentration at half of the fitted maximal effect.

What follows are compounds tested against Neuropeptide S receptor (Homo sapiens) (UniProt Q6W5P4) (assay: Confirmation Concentration-Response Assay for Antagonists of the Neuropeptide S Receptor: cAMP Signal Transduction). Conditions: CHO-NPSR cells, cAMP TR-FRET, antagonist mode; series mostly up to 22.3 µM.
Neuropeptide S receptor (Homo sapiens), sequence (Q6W5P4 whole entry, looked up): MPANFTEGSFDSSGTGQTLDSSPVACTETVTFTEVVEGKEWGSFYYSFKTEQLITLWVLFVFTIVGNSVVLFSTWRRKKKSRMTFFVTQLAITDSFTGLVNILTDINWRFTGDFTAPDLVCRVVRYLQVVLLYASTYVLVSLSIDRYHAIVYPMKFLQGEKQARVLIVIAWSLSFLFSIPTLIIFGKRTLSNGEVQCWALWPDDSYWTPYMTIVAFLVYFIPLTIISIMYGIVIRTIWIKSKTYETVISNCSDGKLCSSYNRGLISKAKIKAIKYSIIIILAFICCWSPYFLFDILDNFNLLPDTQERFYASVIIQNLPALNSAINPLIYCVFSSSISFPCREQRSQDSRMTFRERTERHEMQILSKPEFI
Source text: NIH Chemical Genomics Center [NCGC] NIH Molecular Libraries Probe Production centers Network [MLPCN] MLPCN Grant: X01-DA026210-01 Assay Submitter (PI): Heilig, Markus Alexander NCGC Assay Overview: Neuropeptide S receptor (NPSR), previously known as GPR154, is a recently de-orphanized G protein coupled receptor. Its endogenous ligand is the 20 amino acids peptide Neuropeptide S (NPS). […] NPS and its receptor are found in various tissues. Specifically they are highly expressed in brain areas that have been implicated in modulation of arousal, stress and anxiety. Central administration of NPS in mice produces an unusual profile of activity by inducing wakefulness and arousal, while at the same time suppressing anxiety. Therefore, NPSR may represent a novel drug target for the treatment of sleep and anxiety disorders. To identify NPSR antagonists, we developed a cell-based cAMP assay. NPS can stimulate the production of cAMP in Chinese hamster ovary cells stably expressing NPS receptor. This change in intracellular cAMP level can be detected by a homogeneous LANCE cAMP assay based on the TR-FRET (time resolved fluorescence resonance energy transfer) between a europium-labeled cAMP tracer complex and a cAMP-specific antibody labeled with Alexa Fluor 647. The europium-labeled cAMP tracer complex is formed by the tight interaction between Biotin-cAMP (b-cAMP) and streptavidin labeled with Europium-W8044 chelate (Eu-SA). Light pulse at 320 nm excites the europium of the cAMP tracer and the energy emitted is transferred to the Alexa molecule bound to the cAMP antibody, generating a TR-FRET signal at 665 nm. Residual energy from the europium will produce a light at 620 nm. The native unlabeled cAMP from cell lysates competes with the europium-cAMP tracer for antibody binding and reversely reduces the emission signal of Alexa by interrupting FRET between the two labeled molecules. Both emission signals from the FRET donor (620 nm) and the acceptor (665 nm) can be detected by a plate reader in the TRF mode. Expression of result in fluorescence ratio (665 nm/620 nm) helps to normalize differences due to cell density and reagent dispensing. This assay was successfully optimized to a 1536-well plate format. Select compounds from the primary screen (AID 1461) were chosen for confirmation based on potency, efficacy, SAR, and activity across other assays in PubChem and at NCGC. Other compounds are analogs of active compounds from the primary sceen.
NCGC Assay Protocol Summary: A Chinese hamster ovary (CHO) cell line stably expressing the NPS receptor (CHO-NPSR) was obtained from Dr. Heilig lab at NIAAA and maintained in F-12 Kaighn's media (Invitrogen, Carlsbad, CA, 21127) supplemented with 10 % FBS, 100 units/ml penicillin, 100 ug/ml streptomycin and 250 ug/ml geneticin at 37C, 5% CO2 in a humidified atmosphere. Before the assay, aliquots of cells were frozen and stored at -135C. The assay was performed in 1536-well format. Data are reported for both the ratio of the two emission wavelengths, and also for the component 'donor' channel, Em2=620. […] IC50 values were determined from concentration-response data modeled with the standard Hill equation. NPS 1536-well assay protocol: (1) Fresh or frozen CHO-NPSR cells were suspended in F-12 Kaighn's media supplemented with 10 % FBS, 100 units/ml penicillin and 100 ug/ml streptomycin. Cells were plated at 4 ul/well (1200 cells) to white, tissue culture treated 1536-well plates, and then cultured at 37C, 5 % CO2 for 16 to 30 hours. (2) Add 23 nl/well of compound in DMSO solution. The final titration for each compound was between 0.6 nM and 46 uM. (3) Add 1 ul of stimulation reagent (1X HBSS buffer, 5 mM HEPES, 0.1% BSA, 500 uM RO-201724 (Sigma-Aldrich, B8279), 1.5% Alexa 647-labeled anti-cAMP antibody (from Perkin Elmer), 100 nM NPS) (4) Incubation at 37C, 5 % CO2 for 60 min. (5) Add 1 ul/well detection reagent. […]
With `CC(=O)Nc1cc([As](=O)(O)O)ccc1O` the Potency was “inactive”. In the case of `Cc1c(P(=S)(c2ccccc2)c2ccccc2)[n+]2ccccc2n1C`, the Potency is reported as 1.12 µM (active). With `C=C1C(=O)O[C@@H]2C[C@@H](C)[C@@H]3C=CC(=O)[C@@]3(C)[C@@H](OC(=O)CC(=O)O[C@H]3[C@@H]4C(=C)C(=O)O[C@@H]4C[C@@H](C)[C@@H]4C=CC(=O)[C@]43C)[C@H]12` the Potency was 1 µM (active). `C=C(C=O)CC1CC(O)[C@]2(C)OC3CC4OC5C[C@]6(C)O[C@]7(C)CCC8OC9C[C@]%10(C)OC%11C(C)=CC(=O)OC%11CC%10OC9C[C@@H](C)C8OC7CC6O[C@]5(C)CC5OC5C4OC3CC2O1` (stereo partly specified) was tested, and the Potency was “inactive”. `CN(C)C(=S)SSC(=S)N(C)C` was tested, and the Potency was “inactive”. For `C=CCN1C(=O)/C(=C/c2cccs2)C(=O)NC1=S`, the Potency was 11.2 µM (active). With `CCOC(=O)c1c(-n2c(C)cc(C=C3C(=O)NC(=S)NC3=O)c2C)sc2c1CCCC2` the Potency was 10 µM (active). `Cc1cccc(N2C(=O)NC(=O)/C(=C\c3cnn(-c4ccccc4)c3)C2=O)c1` was tested, and the Potency was 10 µM (active). In the case of `C[C@H]1CCCC(=O)CCCCCc2cc(O)cc(O)c2C(=O)O1`, the Potency is reported as “inactive”. In the case of `Cc1cc(C=C2C(=O)NC(=S)NC2=O)c(C)n1-c1ccc2c(c1)OCO2`, the Potency is reported as 12.6 µM (active). `Cn1ncnc2c(=O)n(C)c(=O)nc1-2` was tested, and the Potency was “inactive”.
